Test results from the supplement of paper PMC9950053.
Counter-ions that a name gives are not always drawn.

Each compound was assayed on Danio rerio larvae (5 dpf) (assay: combined optomotor response (time in upper well half, down vs up moving lines, periods 7-14) minus DMSO control (percentage points); higher = stronger optomotor response than DMSO larvae). Settings: 10 µM; exposure time: 3 h pre-incubation + 3 h imaging.

Structure (SMILES)	combined optomotor response
Nc1nc(F)nc2c1ncn2[C@@H]1O[C@H](CO)[C@@H](O)[C@@H]1O [Fludarabine]	-1.67
O=c1[nH]c(=O)n([C@H]2C[C@H](O)[C@@H](CO)O2)cc1C(F)(F)F [Trifluorothymidine]	5.31
Nc1ccn([C@@H]2O[C@H](CO)[C@@H](O)C2(F)F)c(=O)n1 [Gemcitabine hydrochloride]	1.86
